# The panel holds about 83,000 compounds, 20% with a hit somewhere; the sample as a whole holds those more often.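 Single-concentration screen, 48 h exposure, 96-well plates. Endpoint: percent growth. Below 10 = active.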 Calls of active or inactive are those of the source.
# System: M14 melanoma
# Assay: NCI-60 one-dose screen, 48 h (100 = growth as untreated, 0 = no growth, -100 = all killed)
# Conditions: 10 µM unless noted
row,SMILES,growth
1,CC(=O)Nc1ccc(-n2cnc3ccc(-c4ccc(O)cc4)cc32)cc1,48.7% (inactive)
2,NC(=S)Nc1cccc(NC(N)=S)c1,125% (inactive)
3,O=C(/C=C/c1ccc(O)c(O)c1)NC1CCOC1O (stereo not drawn),108% (inactive)
4,CCN1C(=O)/C(=N\N=C(/C)c2ccc3c(c2)Nc2ccccc2S3)c2cc(Cl)ccc21,67.5% (inactive)
5,S=C(NCCc1ccccc1)Nc1ccc(OCc2nc3ccccc3[nH]2)cc1,95.9% (inactive)
6,COc1ccc(-c2nc(SC(C)C)nc(NCCc3c[nH]c4ccccc34)c2C#N)cc1,55.7% (inactive)
7,S=C(Nc1ccccc1)Nc1ccc(OCc2nc3ccccc3[nH]2)cc1,36.9% (inactive)
8,CC1(C)CC[C@]2(C(=O)Nc3ccc(Br)cc3)CC[C@]3(C)C(=CCC4[C@@]5(C)C[C@@H](O)[C@H](O)[C@@](C)(CO)C5CC[C@]43C)C2C1 (stereo partly drawn),31.9% (inactive)
9,CC12CC[C@@H]3[C@]4(C)COC(c5c(F)cccc5F)O[C@@H]4CC[C@@]3(C)[C@@H]1CC(C1=CCOC1=O)O2 (stereo partly drawn),66.5% (inactive)
10,Cc1ccc(Cc2cnc(NC(=O)c3ccc(/C=C4\SC(=S)N(C)C4=O)cc3)s2)cc1,20.5% (inactive)
11,CC(=O)Nc1ccc(-n2cnc3cc(-c4ccc(O)cc4)ccc32)cc1C(F)(F)F,30.3% (inactive)
12,Cn1cc(NC(=O)c2cc(NC(=O)c3ccc(/C=C/c4ccccc4)cc3)cn2C)cc1C(=O)NCCCN1CCOCC1,-84% (active)
13,CN(C)CCCNC(=O)c1cc(NC(=O)c2cc(NC(=O)c3ccc(/C=C/c4ccccc4)cc3)cn2C)cn1C,48.1% (inactive)
14,CC(=O)OC[C@@]1(C)C2CC[C@]3(C)C(CC=C4C5CC(C)(C)CC[C@]5(C(=O)Nc5ccc(Br)cc5)CC[C@]43C)[C@@]2(C)C[C@@H](OC(C)=O)[C@@H]1OC(C)=O (stereo partly drawn),52.6% (inactive)
15,COc1ccc(NC(=O)Cn2c(O)c(N=Nc3ccc(S(N)(=O)=O)cc3)c3ccccc32)cc1,27.4% (inactive)
16,S=C(Nc1ccc(OCc2nc3ccccc3[nH]2)cc1)NC1CCCCC1,105% (inactive)
17,Cc1ccc(NC(=O)[C@]23CCC(C)(C)CC2C2=CCC4[C@@]5(C)C[C@@H](O)[C@H](O)[C@@](C)(CO)C5CC[C@@]4(C)[C@]2(C)CC3)cc1 (stereo partly drawn),38.3% (inactive)
18,O=S(=O)(Nc1cccc(-n2cnc3cc(-c4ccc(O)cc4)ccc32)c1)C1CC1,29.7% (inactive)
19,Cn1cc(-c2nnc(N)nc2-c2c[nH]c3ccccc23)c2cccnc21,20.8% (inactive)
20,CN(C)c1ccnc(CNCCSC2(c3ccc(C(F)(F)F)cc3)c3ccccc3CCc3ccccc32)c1,-75.6% (active)
21,N/N=C(\N)c1c(N)nc(=S)[nH]c1-c1ccc(Cl)cc1Cl,107% (inactive)
22,COc1ccc2[nH]cc(-c3nnc(N)nc3-c3c[nH]c4ncc(Br)cc34)c2c1,97.6% (inactive)
23,COc1cc(C2CC(c3cc(OC)c(OC)c(OC)c3)=NN2c2ccccc2)ccc1OCc1ccc(C)cc1 (stereo not drawn),97.8% (inactive)

# Source: PubChem BioAssay (NCI)
